# Assay results reported in PubChem BioAssay AID753 (Emory University Molecular Libraries Screening Center, 2007).
# The other results are listed elsewhere or left out. Inconclusive results are not listed. Values without a mark were called inactive. The source made the active and inactive calls.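 The calls were made as follows: active = percent of control activity at or below 60%; inconclusive = HPLC trace unusable from injection failure or solvent front hiding peaks; inactive = the rest, plus ubiquitin peak ratio over a set limit.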
# Molecular target: Ubiquitin carboxyl-terminal hydrolase BAP1 (Homo sapiens) (UniProt Q92560)
# Assay: BAP1 ubiquitin ester hydrolysis inhibition – biochemical, Ub-ethyl ester substrate, HPLC readout, orthogonal assay, confirmation (AID 753)
# Settings: purified BAP1, Ub-ethyl ester hydrolysis; at 20 µM, hits give low values
# Chain of Ubiquitin carboxyl-terminal hydrolase BAP1 (Homo sapiens) (Q92560 whole entry, looked up): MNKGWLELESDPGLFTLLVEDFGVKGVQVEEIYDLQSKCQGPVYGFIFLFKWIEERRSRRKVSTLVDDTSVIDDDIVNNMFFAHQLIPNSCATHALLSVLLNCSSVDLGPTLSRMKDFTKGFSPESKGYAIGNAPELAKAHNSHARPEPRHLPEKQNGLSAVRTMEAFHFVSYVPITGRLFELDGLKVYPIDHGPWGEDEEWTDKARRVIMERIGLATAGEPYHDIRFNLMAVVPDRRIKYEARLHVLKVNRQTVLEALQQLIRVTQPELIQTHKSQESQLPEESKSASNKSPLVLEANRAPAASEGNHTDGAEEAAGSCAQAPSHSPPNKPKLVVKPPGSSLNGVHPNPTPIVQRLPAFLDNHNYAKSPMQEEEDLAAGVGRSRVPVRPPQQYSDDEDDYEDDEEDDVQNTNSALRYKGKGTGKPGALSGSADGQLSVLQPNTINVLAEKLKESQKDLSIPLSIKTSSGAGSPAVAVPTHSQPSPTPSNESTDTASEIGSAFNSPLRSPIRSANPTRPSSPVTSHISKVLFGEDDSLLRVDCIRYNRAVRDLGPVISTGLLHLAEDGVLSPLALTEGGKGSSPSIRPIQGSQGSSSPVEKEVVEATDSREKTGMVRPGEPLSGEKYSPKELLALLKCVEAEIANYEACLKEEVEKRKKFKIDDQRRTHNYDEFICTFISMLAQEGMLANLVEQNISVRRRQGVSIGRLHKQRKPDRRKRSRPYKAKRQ
Compound,% of control activity [%],outcome
Fc1ccc2nc(Nc3nc4c(s3)CCCC4)sc2c1,142,
CCOc1ccc(CN(Cc2ccco2)C(c2cccs2)c2nnnn2C(C)(C)C)cc1 (configuration not stated),,inactive
O=c1c2ccccc2nc(CSc2nnnn2-c2ccccc2)n1-c1ccccc1,83.3,
C=CCn1c2ccccc2c2nnc(SC(CC)C(=O)Nc3nc(C)c(C(=O)OCC)s3)nc21 (configuration not stated),73.6,
Fc1ccc(-c2ccc(-c3nn4c(-c5ccco5)nnc4s3)o2)cc1,106,
CCC(c1nnnn1C1CCCC1)N(Cc1cccs1)Cc1cc2cccc(C)c2[nH]c1=O (configuration not stated),99.7,
N#Cc1c(/N=C/N2CCCC2)oc(-c2ccccc2)c1-c1ccccc1,111,
